Screens deposited in PubChem BioAssay by National Center for Advancing Translational Sciences (NCATS).
CHX counter: Cycloheximide Counterscreen for Small Molecule Inhibitors of Shiga Toxin; cell reporter, cycloheximide protein synthesis inhibition counterscreen; max response, %; actives 12% (n = 300,000); in the data active = max response mostly above about 13%, no sharp cut-off; inactive = mostly below about 14%; note: read at 38.3 µM for the half of the compounds with a filed dose; 0% is about no effect
Pf growth 48h: Primary qHTS for delayed death inhibitors of the malarial parasite plastid, 48 hour incubation | P. falciparum luciferase growth in erythrocytes, 48 h | actives 5.9% (n = 310,000) | Potency, µM (titrated, usually from 28.7 µM), without a hit: top-dose activity change, negative = inhibition, actives largely listed as inhibitors; note: potency is the fitted concentration of half-maximal effect; % is set by controls: 0 for no effect and ±100 for the full control effect
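Cell-based growth assay: transgenic P. falciparum expressing firefly luciferase, cultured in red cells within RPMI 1640 containing 0.5% w/v Albumax, 24 mM bicarbonate and gentamycin. A drop in luciferase activity indicates inhibition.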
HCMV antiviral: qHTS Assay for inhibitors of the human cytomegalovirus (HCMV); actives 4.5% (n = 410,000); activity change, negative = inhibition, % at 57.5 µM; HFF cells, HCMV-luciferase reporter, 72 h; active compounds read low; in the data active = activity change below about -60%; inconclusive = no clear call, values can overlap the other calls; inactive = above about -39%; note: % is set by controls: 0 for no effect and ±100 for the full control effect
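Cell-based, HFFs, 1000 cells/well, 16 h 37C; cpds in DMSO + HCMV-luc, MOI 1 PFU/cell; 72 h 37C; OneGlo luminescence after 5 min RT; norm. to buffer vs Salinomycin 10uM.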
Pf growth 96h: Primary qHTS for delayed death inhibitors of the malarial parasite plastid, 96 hour incubation; AID 504834, 2011; actives 6.9% (n = 320,000); Potency, µM (series often up to 28.7 µM), for inactives: at the top dose activity change, negative = inhibition, most hits filed as inhibitors; P. falciparum luciferase reporter growth, 96 h; note: potency is the fitted concentration of half-maximal effect; % is set by controls: 0 for no effect and ±100 for the full control effect
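Erythrocytes infected with luciferase-expressing P. falciparum were dispensed at 2% hematocrit and 0.05% parasitemia (final), then incubated with compounds 96 hours at 37 C in 5% CO2. Luminescence after detection reagent addition reported growth.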
Shiga inhibitor: A qHTS for Small Molecule Inhibitors of Shiga Toxin; inhibition, % at 38.7 µM; Vero cells, Shiga toxin protein synthesis inhibition reporter; actives 9.2% (n = 290,000); AID 2315, 2010; in the data active = inhibition mostly above about 28%, no sharp cut-off; inactive = mostly below about 43%; note: 0% is about no effect
* marks the source's active call; other numbers are inactive results; ? = inconclusive; / = no result given; + = active, no number; ! = not confirmed by another sample. The list is not random: actives were taken first. Their share in the collection is about 20%. Unless noted, calls come from the whole dose curve; as a rule, active = well fitted inhibition curve with a large enough effect; inconclusive = small, poorly fitted or top-dose-only effect, or another doubt; inactive = no such curve, though single readings can be large or run the other way.

SMILES | CHX counter | Pf growth 48h | HCMV antiviral | Pf growth 96h | Shiga inhibitor
CN(CCC1CCCCO1)C(=O)c1cc(COc2ccc(F)cc2F)on1 (configuration not stated) | 21* | -24% | 9 | 16% | 44
O=C(c1ccc([N+](=O)[O-])cc1[N+](=O)[O-])n1cnc2ccccc21 | -2 | -15% | 0 | 0% | 11
O=C1CCC(C(=O)N(CCO)Cc2ccccc2)CN1CCc1cccc(F)c1 (configuration not stated) | / | / | -19 | / | /
COC(=O)c1cc2sc(C)cc2n1Cc1ccc(Br)cc1F | / | / | 23 | / | /
Fc1ccc(-c2cc(-c3nc(-c4ccccc4)no3)[nH]n2)cc1 | / | / | -29 | / | /
Cc1ccc2oc(=O)cc(CN3CCN(C/C=C/c4ccccc4)CC3)c2c1 | -1 | ? | 19 | 8.3µM* | -5
CC1=C(C(=O)N2CCCC(C(=O)c3cccc(C(F)(F)F)c3)C2)OCCO1 (configuration not stated) | -2 | ? | ? | 13µM* | 13
Cc1noc(C)c1CSc1nc2ccccc2s1 | 18 | 1% | 70 | 11% | 39
COc1ccccc1NC(=S)N/N=C/c1ccc(O)cc1 | 69* | 184% | 79 | 36% | 40*
COCCN(Cc1cc2c(C)cc(C)cc2nc1Cl)C(=O)c1ccccc1F | 1 | ? | ? | 1.9µM* | -12
O=C(c1ccco1)N(CC1CCCO1)c1nc(-c2ccccc2)cs1 (configuration not stated) | 1 | ? | -101* | / | -4
COc1ccc2cc(CCNC(=O)c3cccc([N+](=O)[O-])c3)c(=O)[nH]c2c1 | 11 | 5.2µM* | ? | ? | 23
COC(=O)C1=C(c2ccc(OCc3ccccc3)cc2)C[C@@H]2CC[C@H]1N2C(=O)NCc1ccc(OC)c(OC)c1 | / | ? | -61* | ? | /
CCc1ccc(NC(=O)N2CCCCCC2)cc1 | 49* | 106% | 89 | 51% | 87*
COc1ccc(N2CCN(C(=O)Cc3coc4cc(C)ccc34)CC2)cc1 | -3 | ? | -6 | 6% | -6
Cc1ccc(-n2c(C)nn(CCOc3ccccc3)c2=O)cc1 | 35* | 142% | 27 | 333% | 67*
CCn1c(/C=C/N(C)c2ccccc2)[n+](CC)c2ccc(Cl)cc21 | -1 | 0.74µM* | -94* | 0.13µM* | -2
Fc1ccc(NC(=S)N2N=CCC2c2ccccc2)cc1 (configuration not stated) | 80* | / | 63 | 47% | 61*
Cc1ccc(Nc2cc(C)nc3nc(C)nn23)cc1 | -5 | ? | -14 | 23% | -10
CC(=O)NCC(=O)N1CCCC(C(=O)c2ccc(Oc3ccccc3)cc2)C1 (configuration not stated) | 13 | 3% | -17 | 3% | 20
COc1ccccc1CCNC(=O)c1cc(C2CC2)nc2c1cnn2C(C)C | / | ? | -31 | 10µM* | /
Cc1ccc(NC(=O)Cc2n[nH]c(=S)n2C)cc1 | -5 | 15% | 49 | ? | 23
O=C(/C=C\c1ccccc1)NCC(=O)N/N=C/c1ccc(O)cc1O | 9 | ? | / | ? | -6
Cc1ccc(NP(=O)(Oc2ccccc2)Oc2ccccc2)cc1 | / | / | 4 | / | /
CCc1cccc(NC(=O)Cn2nc(-c3cc(C)ccc3C)ccc2=O)c1 | / | / | 24 | / | /
SMILES | CHX counter | Pf growth 48h | HCMV antiviral | Pf growth 96h | Shiga inhibitor
COc1ccc([C@H]2N[C@]3(CCCN(CC4CCCCC4)C3=O)[C@H]3C(=O)N(Cc4ccccc4)C(=O)[C@@H]23)cc1 | / | / | 4 | / | /
O=C(O)CC1NC(=O)N(C2CCCCC2)C1=O (configuration not stated) | -4 | -2% | 47 | 12µM* | 1
CCN(CC)CC#CCC(C)(c1ccccc1)c1ccccc1 | 1 | 12µM* | -38 | 6.6µM* | -13
CCN(CC)CC#CCC(O)(c1ccccc1)c1ccccc1 | -2 | ? | -2 | 19% | -31
O=c1c(Cl)c(Cl)cnn1-c1ccccc1 | -9 | -18% | -100* | ? | -19
CC1CCCCC1NC(=O)c1c(O)nc2ccccn2c1=O (configuration not stated) | / | 5.2µM* | -35 | 5.2µM* | /
